Data as given in the supplement of paper PMC3545927.
This is one part of the list. The hit rate among all sequences tested is not known here.

Target: furin, P09958
Assay: furin cleavage Z-score vs untreated control; higher = more cleavage, active = 3.5 or more, inactive = 1 or less, 8 variable residues between constant flanks
Method in brief: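 Purified furin cleaved 8-mer peptides that were fused to a cDNA oligonucleotide and held on magnetic beads by their N-terminus. Each 0.01 ml reaction used a 1:10 enzyme:substrate ratio in 50 mM HEPES pH 7.5 with CaCl2 and NaCl and ran 7.5, 15 or 30 min. Released DNA was adapter-tagged by PCR and sequenced, and read counts gave abundance. The cleavage Z-score came from log counts against furin-free reactions, lowess-adjusted and scaled by median absolute deviation.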

furin, P09958, sequence (P09958 whole entry): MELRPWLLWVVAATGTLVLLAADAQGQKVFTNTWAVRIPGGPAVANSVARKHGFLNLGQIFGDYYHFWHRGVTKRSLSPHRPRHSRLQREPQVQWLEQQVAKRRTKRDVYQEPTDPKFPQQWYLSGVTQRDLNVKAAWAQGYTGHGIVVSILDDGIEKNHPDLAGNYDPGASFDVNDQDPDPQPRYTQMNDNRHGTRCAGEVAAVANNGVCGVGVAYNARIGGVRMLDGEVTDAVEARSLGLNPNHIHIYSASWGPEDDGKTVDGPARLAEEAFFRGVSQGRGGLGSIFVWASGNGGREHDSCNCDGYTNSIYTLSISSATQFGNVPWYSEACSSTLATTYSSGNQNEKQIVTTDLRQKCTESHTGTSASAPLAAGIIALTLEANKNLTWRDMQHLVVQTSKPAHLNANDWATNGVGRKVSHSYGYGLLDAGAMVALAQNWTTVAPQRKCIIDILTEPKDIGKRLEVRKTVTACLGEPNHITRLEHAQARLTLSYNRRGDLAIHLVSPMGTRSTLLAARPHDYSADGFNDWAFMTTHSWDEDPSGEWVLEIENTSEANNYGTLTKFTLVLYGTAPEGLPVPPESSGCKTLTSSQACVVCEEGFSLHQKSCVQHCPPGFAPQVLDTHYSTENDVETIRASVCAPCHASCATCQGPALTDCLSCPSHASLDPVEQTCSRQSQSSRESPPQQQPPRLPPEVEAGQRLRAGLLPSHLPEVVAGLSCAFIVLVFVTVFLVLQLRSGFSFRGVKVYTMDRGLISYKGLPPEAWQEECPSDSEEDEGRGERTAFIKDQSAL

| Sequence | furin cleavage Z-score (7.5 min) | furin cleavage Z-score (15 min) | furin cleavage Z-score (30 min) |
| --- | --- | --- | --- |
| CADIIICDECAGNASASA [HC816] | -1.61 (inactive) | -0.956 (inactive) | 0.174 (inactive) |
| CARQKRSIVVAGNASASA [FS-2507] | 7.83 (active) | 9.33 (active) | 8.84 (active) |
| CARQKRIIGGAGNASASA [FS-2754] | -1.16 (inactive) | -0.537 (inactive) | 0.0214 (inactive) |
| CARQKREIDVAGNASASA [FS-3035] | 10.8 (active) | 12.7 (active) | 11.5 (active) |
| CARQIRYSVPAGNASASA [FS-1767] | 0.304 (inactive) | 0.942 (inactive) | -0.474 (inactive) |
| CARQIRGLEEAGNASASA [FS-2443] | 0.837 (inactive) | 3.93 (active) | 3.31 |
| CAWLQYFLTRAGNASASA [HC583] | -0.459 (inactive) | -0.712 (inactive) | -0.977 (inactive) |
| CASWAIKWEYAGNASASA [HC516] | -0.904 (inactive) | -1.39 (inactive) | 0.896 (inactive) |
| CARDQRDKDGAGNASASA [FS-2412] | 0.132 (inactive) | -0.98 (inactive) | -1.37 (inactive) |
| CARKRRDTGGAGNASASA [FS-2346] | 5.14 (active) | 4.44 (active) | 2.79 |
| CARAVRSINEAGNASASA [FS-2411] | 6.03 (active) | 6.9 (active) | 7.81 (active) |
| CARKRRSQDGAGNASASA [FS-1858] | 8.67 (active) | 10.1 (active) | 6.23 (active) |
| CAETKRSINEAGNASASA [FS-2539] | -1.27 (inactive) | -0.817 (inactive) | -0.177 (inactive) |
| CARGLRSIMEAGNASASA [FS-1709] | -0.826 (inactive) | 0.557 (inactive) | 1.78 |
| CARKRRSKSRAGNASASA [FS-2272] | 5.87 (active) | 6.56 (active) | 5.23 (active) |
| CATTPCSGSTAGNASASA [HC1938] | -0.179 (inactive) | -0.988 (inactive) | -0.748 (inactive) |
| CAEVVTETWVAGNASASA [HC153] | -0.809 (inactive) | -0.763 (inactive) | -1.97 (inactive) |
| CAEDGVNYATAGNASASA [HC240] | -0.763 (inactive) | -1.25 (inactive) | -0.298 (inactive) |
| CARALRLVDGAGNASASA [FS-2410] | -0.828 (inactive) | -0.615 (inactive) | -0.629 (inactive) |
| CARKRRLVAPAGNASASA [FS-2216] | 3.99 (active) | 5.02 (active) | 5.53 (active) |
| CASKSRIKKDAGNASASA [FS-91] | 7.52 (active) | 6.56 (active) | 6.64 (active) |
| CAYPVREKKDAGNASASA [FS-739] | -0.917 (inactive) | 0.614 (inactive) | 0.838 (inactive) |
| CAKTRRSVDGAGNASASA [FS-2248] | 6.46 (active) | 7.09 (active) | 5.86 (active) |
| CARKRRQSEGAGNASASA [FS-1733] | 10.4 (active) | 12.6 (active) | 8.83 (active) |
| CATERLYVGGAGNASASA [HC1499] | 0.0385 (inactive) | 0.416 (inactive) | -0.694 (inactive) |
| CALNPREKKDAGNASASA [FS-941] | -0.953 (inactive) | 0.314 (inactive) | 0.019 (inactive) |

| Sequence | furin cleavage Z-score (7.5 min) | furin cleavage Z-score (15 min) | furin cleavage Z-score (30 min) |
| --- | --- | --- | --- |
| CARPKRKVAPAGNASASA [FS-2284] | 1.89 | 0.659 (inactive) | 3.08 |
| CASYLKGSSGAGNASASA [HC740] | -0.0827 (inactive) | -0.32 (inactive) | -1.27 (inactive) |
| CAIQRLHGLSAGNASASA [HC1602] | -1.82 (inactive) | 1.34 | -0.804 (inactive) |
| CAWVVTSTWVAGNASASA [HC2148] | -0.151 (inactive) | 0.93 (inactive) | -1.01 (inactive) |
| CASKGRRRKDAGNASASA [FS-1656] | 5.25 (active) | 6.69 (active) | 5.72 (active) |
| CARKRRSLGDAGNASASA [FS-2976] | 11.1 (active) | 13.3 (active) | 9.59 (active) |
| CARFGRQDEGAGNASASA [FS-1947] | -2.89 (inactive) | -0.0904 (inactive) | -0.336 (inactive) |
| CARTIRSFEGAGNASASA [FS-2240] | 3.24 | 4.83 (active) | 5.83 (active) |
| CAFKIRMYVGAGNASASA [HC474] | -0.697 (inactive) | 0.386 (inactive) | -0.234 (inactive) |
| CARTNRDMHGAGNASASA [FS-3109] | -0.446 (inactive) | 1.17 | -0.99 (inactive) |
| CARKRRVLTPAGNASASA [FS-2979] | -0.402 (inactive) | -0.0349 (inactive) | -1.55 (inactive) |
| CACTMLVCGDAGNASASA [HC1526] | -1.57 (inactive) | -1.58 (inactive) | 0.193 (inactive) |
| CARKRRVRKDAGNASASA [FS-1560] | 8.86 (active) | 7.9 (active) | 6.61 (active) |
| CALYFQSGTVAGNASASA [TV3] | -1.09 (inactive) | -1.65 (inactive) | -0.81 (inactive) |
| CAVFSQMETKAGNASASA [HC648] | -1.33 (inactive) | -0.992 (inactive) | -0.89 (inactive) |
| CAGYTGDFDSAGNASASA [HC882] | 0.222 (inactive) | -2.26 (inactive) | -1.5 (inactive) |
| CAICESAGVQAGNASASA [HC1532] | 0.831 (inactive) | -0.227 (inactive) | -1.02 (inactive) |
| CARRNRLRKDAGNASASA [FS-87] | 7.91 (active) | 8.84 (active) | 6.68 (active) |
| CARRKRLRQDAGNASASA [FS-2780] | 0.471 (inactive) | 0.0552 (inactive) | 1.44 |
| CARKRKGSDDAGNASASA [FS-2696] | 1.74 | 0.267 (inactive) | -0.22 (inactive) |
| CARTGRPVEPAGNASASA [FS-2822] | -0.133 (inactive) | -0.269 (inactive) | -0.327 (inactive) |
| CARKGRCVEPAGNASASA [FS-2686] | 3.13 | 3.86 (active) | 4.66 (active) |
| CARRKRKNKDAGNASASA [FS-1967] | -0.815 (inactive) | 0.207 (inactive) | 1.06 |
| CARKRRSTDFAGNASASA [FS-2217] | 9.58 (active) | 11.2 (active) | 9.06 (active) |
| CARKRRSTNEAGNASASA [FS-2039] | 13.4 (active) | 14 (active) | 10.3 (active) |
| CARKGRNKEIAGNASASA [FS-2687] | 0.916 (inactive) | 0.216 (inactive) | 0.59 (inactive) |
